Screening data as filed in PubChem BioAssay.
This is a sample that favours compounds with a hit; in the whole collection about 4.7% have one here.
tim10-1 inh: inhibits growth of tim10-1 mutant yeast; S. cerevisiae tim10-1 ts strain growth, BacTiter-Glo, 24 h; AID 463190; inhibition, % at 20 µM; hit rate 2.2% among 330,000;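 active = inhibition of at least 40%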;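 note: mutant grown at 25 °C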
EBI2 block: antagonists of human EBI2 receptor; P32249; EBI2 beta-arrestin recruitment, luminescence, 7a,25-OHC stimulated; inhibition, % at 5 µM; hit rate 0.81% among 360,000; in the data active = inhibition above about 38%;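 note: enzyme fragment complementation signal reports receptor beta-arrestin coupling in cells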
Target sequence (P32249 whole entry, looked up, the tested form may be a part): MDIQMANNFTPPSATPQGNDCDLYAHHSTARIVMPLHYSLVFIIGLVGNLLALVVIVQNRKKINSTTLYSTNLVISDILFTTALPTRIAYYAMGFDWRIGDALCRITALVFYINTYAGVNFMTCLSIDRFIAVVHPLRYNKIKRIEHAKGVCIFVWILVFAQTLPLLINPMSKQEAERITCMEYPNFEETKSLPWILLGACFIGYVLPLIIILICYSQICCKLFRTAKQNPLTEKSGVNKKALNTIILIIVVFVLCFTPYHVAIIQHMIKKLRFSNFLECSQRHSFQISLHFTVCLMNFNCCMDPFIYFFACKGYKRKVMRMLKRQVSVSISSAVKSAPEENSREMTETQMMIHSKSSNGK
PfHsp90 yeast 2: inhibits growth of yeast expressing Plasmodium falciparum Hsp90; inhibition, % at 9.4 µM; hit rate 0.32% among 310,000; S. cerevisiae expressing PfHsp90, BacTiter-Glo ATP, 48 h; yeast lacking PDR1 and PDR3 efflux regulators;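 active = every replicate shows inhibition above about 80%, whatever the replicate mean, limit read from the data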
TIM10 inh: inhibits growth of TIM10 yeast strain | hit rate 1.4% among 330,000 | S. cerevisiae TIM10 strain growth, BacTiter-Glo luminescence, 24 h | inhibition, % at 10 µM | AID 463195;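 active = inhibition of 40% or more at the single tested concentration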;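 note: wild-type TIM10 isogenic control strain grown at permissive 25 °C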
tim23-1 inh: tim23-1 yeast growth inhibition; inhibition, % at 20 µM; hit rate 1.3% among 330,000; S. cerevisiae tim23-1 growth, BacTiter-Glo luminescence, 24 h; AID 463212;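 active = growth inhibition of the mutant yeast at or above 50%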;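 note: temperature-sensitive mutant grown at 25 °C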
SKKanGAS inh: SKKanGAS growth inhibition; inhibition, % at 7.5 µM; hit rate 1.3% among 300,000; S. pyogenes SKKanGAS, kanamycin growth, BacTiter-Glo, 6 h; AID 1662;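 active = mean replicate score, as percent of positive control median, at least 50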;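 note: strain carries kanamycin resistance gene driven by streptokinase promoter and grows in 40 µg/ml kanamycin; loss of luminescence reflects streptokinase promoter inhibition or plain growth inhibition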
tim10-1 conf: tim10-1 yeast growth inhibition, confirmed; shares compounds with tim10-1 inh; S. cerevisiae tim10-1 ts strain growth, BacTiter-Glo, 24 h; inhibition, % at 20 µM; hit rate 56% among 7,400; AID 463213;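 active = inhibition of yeast growth at or above a set limit in either of two repeat tests at 20 µM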;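 note: tim10-1 mutant grown at permissive 25 °C to find synthetic lethal compounds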
TIM10 conf: TIM10 yeast growth inhibition, confirmed | inhibition, % at 10 µM | shares compounds with TIM10 inh | hit rate 63% among 4,600 | S. cerevisiae tim10 strain growth, BacTiter-Glo luminescence, 24 h;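 active = inhibition of yeast growth at or above a set limit in either of two replicates at 10 µM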; note: this counterscreen used the strain with wild-type TIM10
Each line names hits and unclear results; the compound was inactive in the other large screens (follow-up assays come after a bar, where shown).

Cc1cc(C)c2c(=O)n(CC(=O)Nc3ccc(Br)c(C)c3)sc2n1	tim10-1 inh 72.0, TIM10 inh 66.6 | tim10-1 conf 93.2 | TIM10 conf 93.9
COc1cc2c(cc1OC)C(COc1ccc(F)cc1)NCC2 (configuration not stated)	tim10-1 inh 43, TIM10 inh 45 | tim10-1 conf 36 | TIM10 conf 42
COC(=O)C(=C/C(C)=C/c1cccs1)C(=O)OC	tim10-1 inh 44, TIM10 inh 43 | tim10-1 conf inactive | TIM10 conf 43
CCNC(=S)N/N=C/c1cccc(OCc2c(F)cccc2Cl)c1	tim10-1 inh 44, TIM10 inh 53 | tim10-1 conf 37 | TIM10 conf 41
N/N=C(/Cc1nc2ccccc2[nH]1)c1ccc([N+](=O)[O-])cc1	tim10-1 inh 42, TIM10 inh 51 | tim10-1 conf 50 | TIM10 conf 58
Nn1cnnc1N/N=C/c1cccc(Cl)c1Cl	tim10-1 inh 51, TIM10 inh 52 | tim10-1 conf 50 | TIM10 conf 60
N/C(=N\OC(=O)c1ccco1)c1ccc(Cl)cc1	tim10-1 inh 47.5, TIM10 inh 53.9 | tim10-1 conf 47.2 | TIM10 conf inactive
Cc1cc(Cl)nc2c(C(C)C)cccc12	none
COc1ccc(-c2cc(C(=O)N3CCN(C(c4ccccc4)c4ccccc4)CC3)no2)cc1OC	tim10-1 inh 51, TIM10 inh 56 | tim10-1 conf 60 | TIM10 conf 45
Cc1nnc(SCc2nc3ccccc3[nH]2)s1	none
COc1ccc(-c2cn3cc(C)ccc3n2)cc1OC	tim10-1 inh 50, TIM10 inh 67 | tim10-1 conf 43 | TIM10 conf 60
Cc1ccc2c(c1)N(CC(=O)N1CCCC1)C(=O)c1cccnc1O2	none
O=C(/C=C/c1ccc2ccccc2n1)c1cc(Cl)ccc1O	tim10-1 inh 54, TIM10 inh 54 | tim10-1 conf 37 | TIM10 conf 36
C=C(C)CNC(=S)N/N=C/C1=CCC2CC1C2(C)C (configuration not stated)	none
O=[N+]([O-])c1ccc(SCc2ccncc2)nc1	none
O=C(Nc1ccccc1F)c1ccc([N+](=O)[O-])s1	tim10-1 inh 45, TIM10 inh 56 | tim10-1 conf 59 | TIM10 conf 64
CN(C)CCCN(C(=O)c1ccc(S(=O)(=O)N2CCc3ccccc3C2)cc1)c1nc2ccc(F)cc2s1	tim10-1 inh 59.4, TIM10 inh 57.5 (no result: PfHsp90 yeast 2) | tim10-1 conf 36.0 | TIM10 conf 44.9
Cc1cc(-c2ccccc2)n[nH]1	none
CS(=O)(=O)c1ccc2nc(NC(=O)c3cc4ccccc4o3)sc2c1	none
O=C(Nc1ccc2nc(-c3ccco3)[nH]c2c1)c1cccs1	TIM10 inh 66 | tim10-1 conf inactive | TIM10 conf inactive
O=[N+]([O-])c1nn(-c2ccc3c(c2)OCCO3)n(O)c1=NC1CCCC1	tim10-1 inh 55, TIM10 inh 58 (no result: PfHsp90 yeast 2) | tim10-1 conf 47 | TIM10 conf 41
COC(=O)c1cc(NC(=S)Nc2cc(Cl)cc(Cl)c2)cc(C(=O)OC)c1	tim10-1 inh 49, TIM10 inh 50 | tim10-1 conf 33 | TIM10 conf inactive
CCN(C(=O)COC(=O)/C=C/c1ccc(OC)c(OC)c1)c1c(N)n(Cc2ccccc2)c(=O)[nH]c1=O	none (no result: tim10-1 inh, PfHsp90 yeast 2, TIM10 inh, tim23-1 inh, SKKanGAS inh)
O=C(O)/C=C/C(=O)OC1CC2CCC1C2 (configuration not stated)	none
CC(=O)c1ccc(-c2c(C)cc3oc(=O)cc(-c4ccccc4)c3c2C)cc1	none (no result: SKKanGAS inh)
COCCNC(=O)C1(C)CCN(C(=O)c2ccc(OC)c(F)c2)C1 (configuration not stated)	none (no result: tim10-1 inh, PfHsp90 yeast 2, TIM10 inh, tim23-1 inh, SKKanGAS inh)
C#CC(C)(CC)NC(=O)c1cc2cccc(CC=C)c2oc1=O (configuration not stated)	none (no result: PfHsp90 yeast 2)
CCOC(=O)C1CCN(C(=O)c2sc3nc(-c4ccc(F)cc4)cn3c2C)CC1	tim10-1 inh 74, TIM10 inh 78 | tim10-1 conf 74 | TIM10 conf 69
O=C(NC(=S)N1CCN(c2ccc(C(F)(F)F)cc2[N+](=O)[O-])CC1)c1cccs1	tim10-1 inh 44, TIM10 inh 40, SKKanGAS inh 87 | tim10-1 conf inactive | TIM10 conf inactive
Cc1cccn2cc(-c3ccc(S(=O)(=O)N4CCCCC4)cc3)nc12	tim10-1 inh 62.0, TIM10 inh 48.0 | tim10-1 conf 69.8 | TIM10 conf 62.6
S=C(NN=C1C2CC3CC(C2)CC1C3)Nc1ccccc1	tim10-1 inh 59.7, TIM10 inh 51.0 | tim10-1 conf 46.1 | TIM10 conf inactive
CCOC(=O)C1CCN(C(=O)c2ccc(C)o2)CC1	none (no result: SKKanGAS inh)
CC(=O)Nc1ccc(NC(=O)c2ccccc2S(=O)(=O)c2ccc([N+](=O)[O-])cc2)cc1	none
O=C(c1ccc(O)cc1)c1ccc(Cl)cc1	none | tim10-1 conf inactive
CCOC(=O)C1CCCN(C(=O)c2sc3nc(-c4ccc(F)cc4)cn3c2C)C1 (configuration not stated)	tim10-1 inh 53, TIM10 inh 56 | tim10-1 conf 48 | TIM10 conf 42
CCCN1C(=O)C(=O)c2cc(C)ccc21	none (no result: SKKanGAS inh)
CCOC(=O)N/N=C\c1ccc(-c2cc(Cl)ccc2Cl)o1	tim10-1 inh 44.1, TIM10 inh 41.2 | tim10-1 conf 34.1 | TIM10 conf 34.6
Cc1ccc(N/C=C/C(=O)c2ccc(C)cc2)cc1	none
N/C(Cc1ccc(Cl)cc1)=N\OC(=O)CCc1ccccc1	none (no result: tim10-1 inh, PfHsp90 yeast 2, TIM10 inh, tim23-1 inh, SKKanGAS inh)
Cc1cccc(NC(=O)Cn2c(=O)n3nc(CCn4nc(C)cc4C)nc3c3ccccc32)c1	none
O=C(O)c1ccc(N=N/C(=N\Nc2ccc(C(=O)O)cc2)c2ccccc2)cc1	none
c1ccc2c(c1)nc(CN1CCOCC1)n1c3ccccc3nc21	none
Cc1cccc2sc(N(CCCN(C)C)C(=O)c3ccc(S(=O)(=O)N4CCc5ccccc5C4)cc3)nc12	tim10-1 inh 40.6, TIM10 inh 40.0 | tim10-1 conf inactive | TIM10 conf inactive
COc1ccc(/C=N/NC(=O)c2cccnc2)c2ccccc12	none
CC(C)(C)c1ccc(C(=O)NCc2ccccc2)cc1	none
